Assay [1] deals with CCAAT/enhancer-binding protein beta (Homo sapiens) (UniProt P17676). Put plainly: ATG_C_EBP_CIS: Attagene CIS-FACTORIAL HepG2 Assay for human CCAAT/Enhancer Binding Protein (C/EBP) beta (AID 2282927). The note with it: HepG2 Attagene cis-factorial transcription factor reporter; actives raise or lower the signal. The procedure, abridged: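 Following a 24 h incubation with test chemical, transfected HepG2 cells yielded RNA whose reporter transcripts were quantified by RT-PCR and fluorescent capillary electrophoresis, with DMSO serving as baseline for bidirectional fitting.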
Sequence of CCAAT/enhancer-binding protein beta (Homo sapiens) (P17676 whole entry, looked up): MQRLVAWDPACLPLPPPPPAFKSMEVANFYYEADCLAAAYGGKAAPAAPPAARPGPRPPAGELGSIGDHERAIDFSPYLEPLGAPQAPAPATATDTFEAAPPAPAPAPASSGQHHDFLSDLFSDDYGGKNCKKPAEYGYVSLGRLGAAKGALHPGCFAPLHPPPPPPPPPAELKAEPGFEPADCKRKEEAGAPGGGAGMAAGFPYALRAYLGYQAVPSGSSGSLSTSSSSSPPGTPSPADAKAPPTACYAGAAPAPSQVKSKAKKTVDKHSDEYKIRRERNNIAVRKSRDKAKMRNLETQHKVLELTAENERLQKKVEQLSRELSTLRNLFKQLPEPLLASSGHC

Assay [2] in a line: ATG_DR4_LXR_CIS: Attagene CIS-FACTORIAL HepG2 Assay for human Liver X Receptor (LXR), DR4 submotif (AID 2282929). The note with it: HepG2 Attagene DR4 cis-reporter, mRNA transcription; actives raise or lower the signal. The procedure, abridged: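 After transient transfection with multiplexed cis-promoter reporter units, HepG2 cells received test chemicals for 24 h. Reporter mRNA induction, detected by fluorescence after RT-PCR and capillary electrophoresis, was scored relative to DMSO.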

The nature of assay [3]: ATG_AP_2_CIS: Attagene CIS-FACTORIAL HepG2 Assay for human Activator Protein 2 (AP-2) (AID 2282932). The note with it: HepG2 AP-2 cis-reporter, Attagene transcription factor profiling; actives raise or lower the signal. In a few lines: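 Bidirectional curve fitting against DMSO was applied to reporter mRNA signals from HepG2 cells 24 h after dosing. Cis-promoter reporter units, transiently transfected, were read by RT-PCR plus capillary electrophoresis.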

Assay [4] has as its target Transcription factor E2F1 (Homo sapiens) (UniProt Q01094). The assay can be described thus: ATG_E2F_CIS: Attagene CIS-FACTORIAL HepG2 Assay for human E2F Transcription Factor 1 (AID 2282935). The conditions noted are these: HepG2 Attagene cis-reporter, E2F reporter RNA transcripts; actives raise or lower the signal. In a few lines:
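Multiplexed cis-reporter assay: HepG2, transient transfection, 24 h dosing, mRNA quantitation by labeled RT-PCR and CE.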

Assay [5] in a line: ATG_E_Box_CIS: Attagene CIS-FACTORIAL HepG2 Assay for human Enhancer Box (E-box) (AID 2282936). The note with it: HepG2 E-box cis-reporter transcription, actives raise or lower the signal. The procedure, abridged: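 Multiplexed CIS reporter system in transiently transfected HepG2 cells measures native transcription factor activity. Reporter RNA after 24 h exposure is profiled by RT-PCR-capillary electrophoresis.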

Assay [6] can be described thus: ATG_M_19_CIS: Attagene CIS-FACTORIAL HepG2 Assay for M19 Transcription Factor (Internal Marker) (AID 2282939). The note with it: HepG2 Attagene CIS-FACTORIAL M19 internal marker reporter; actives raise or lower the signal. The procedure, abridged:
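Signals come from fluorescence of labelled reporter-specific PCR fragments resolved by capillary electrophoresis, following 24 h treatment of HepG2 cells transfected with cis-promoter reporter units; activity was fitted in both directions relative to DMSO.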

Assay [7] in a line: ATG_GLI_CIS: Attagene CIS-FACTORIAL HepG2 Assay for human Zinc Finger Protein GLI1 (AID 2282945). The note with it: HepG2, Attagene cis-factorial reporter mRNA, GLI element; actives raise or lower the signal. In a few lines:
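HepG2 cells transiently transfected with cis-promoter multiplexed reporter units report endogenous transcription factor activity. After 24 h chemical exposure, reporter mRNA was quantified by RT-PCR, 6-FAM labelling, HpaI digestion and capillary electrophoresis, with bidirectional fitting against DMSO.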

A short description of assay [8]: ATG_ISRE_CIS: Attagene CIS-FACTORIAL HepG2 Assay for human Interferon Regulatory Factor 1 (IRF1) binding to an Interferon-Stimulated Response Element (ISRE) (AID 2282948). The conditions noted are these: HepG2 ISRE cis-reporter (Attagene), mRNA transcription readout; actives raise or lower the signal. The procedure, abridged:
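Transfected HepG2 (multiple reporter transcription units, cis elements) dosed 24 h. RNA → oligo(dT) RT → PCR → 6-FAM primer extension → HpaI → CE. DMSO = negative control/baseline.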

Assay [9] is described as follows: ATG_M_32_CIS: Attagene CIS-FACTORIAL HepG2 Assay for M32 Transcription Factor (Internal Marker) (AID 2282949).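 Note: background control marker of the multiplexed CIS panel rather than a real target.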 The conditions noted are these: HepG2 Attagene cis-factorial M32 reporter, mRNA; actives raise or lower the signal. The procedure, abridged:
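Fluorescent capillary electrophoresis peaks of HpaI-digested, FAM-labelled RT-PCR reporter products give the signal. Source: transiently transfected human liver HepG2 cells, 24 h after chemical dosing; bidirectional fitting against DMSO.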

Assay [10] is described as follows: ATG_PXRE_CIS: Attagene CIS-FACTORIAL HepG2 Assay for human Pregnane X Receptor Element (PXRE) (AID 2282957). The conditions noted are these: HepG2 Attagene CIS-FACTORIAL PXRE reporter, mRNA; actives raise or lower the signal. The procedure, abridged: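 Cis-element reporter mRNA in human hepatoma HepG2 cells is measured 24 h post-dosing by RT-PCR, primer-extension labeling and capillary electrophoresis; gain or loss of signal is fitted relative to DMSO.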

Assay [11] in a line: ATG_Sox_CIS: Attagene CIS-FACTORIAL HepG2 Assay for human SRY-box transcription factor (SOX) (AID 2282960). The conditions noted are these: HepG2 Attagene cis-factorial SOX reporter, mRNA; actives raise or lower the signal. In a few lines: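 Using transiently transfected HepG2 cells, reporter transcription driven by cis elements was assessed 24 h after dosing. Signal was fluorescence of capillary-separated RT-PCR products, with DMSO defining baseline activity.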

In assay [12] the target is Transcription factor Sp1 (Homo sapiens) (UniProt P08047). The assay can be described thus: ATG_Sp1_CIS: Attagene CIS-FACTORIAL HepG2 Assay for human Specificity Protein 1 (Sp1) (AID 2282961). The conditions noted are these: HepG2 Sp1 cis-reporter transcription, actives raise or lower the signal. In a few lines: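 After transient transfection of HepG2 cells with cis-promoter reporter units and 24 h chemical treatment, reporter transcripts were quantified by RT-PCR and capillary electrophoresis fluorescence. Gain- and loss-of-signal fitted against DMSO.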
Sequence of Transcription factor Sp1 (Homo sapiens) (P08047 whole entry, looked up): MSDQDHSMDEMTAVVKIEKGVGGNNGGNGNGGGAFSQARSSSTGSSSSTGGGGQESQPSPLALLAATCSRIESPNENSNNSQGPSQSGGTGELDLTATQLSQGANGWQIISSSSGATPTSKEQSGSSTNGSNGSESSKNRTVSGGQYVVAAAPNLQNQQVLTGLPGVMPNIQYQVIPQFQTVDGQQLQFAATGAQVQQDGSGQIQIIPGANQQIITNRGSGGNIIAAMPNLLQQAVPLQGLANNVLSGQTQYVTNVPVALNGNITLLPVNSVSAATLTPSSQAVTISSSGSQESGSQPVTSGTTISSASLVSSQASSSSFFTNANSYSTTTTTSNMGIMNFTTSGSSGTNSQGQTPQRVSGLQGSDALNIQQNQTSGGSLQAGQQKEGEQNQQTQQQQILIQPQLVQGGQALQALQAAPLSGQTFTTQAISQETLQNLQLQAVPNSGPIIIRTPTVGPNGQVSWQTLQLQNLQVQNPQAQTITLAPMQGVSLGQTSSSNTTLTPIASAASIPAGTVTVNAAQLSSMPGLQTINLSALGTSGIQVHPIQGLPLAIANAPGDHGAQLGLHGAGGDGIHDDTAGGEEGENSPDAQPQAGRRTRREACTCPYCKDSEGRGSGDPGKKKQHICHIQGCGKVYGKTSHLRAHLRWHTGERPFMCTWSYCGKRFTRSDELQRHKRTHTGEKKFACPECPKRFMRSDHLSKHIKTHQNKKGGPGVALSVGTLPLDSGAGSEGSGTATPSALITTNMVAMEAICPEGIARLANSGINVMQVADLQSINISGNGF

Assay [13] has as its target Signal transducer and activator of transcription 3 (Homo sapiens) (UniProt P40763). Put plainly: ATG_STAT3_CIS: Attagene CIS-FACTORIAL HepG2 Assay for human Signal Transducer and Activator of Transcription 3 (STAT3) (AID 2282963). The conditions noted are these: HepG2, Attagene cis-factorial STAT3 reporter transcription; actives raise or lower the signal. In a few lines: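 Transcript-level reporter assay. HepG2 transient MRTU transfection, 24 h exposure, fluorescence detection after RT-PCR and CE; DMSO baseline.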

Assay [14] is described as follows: ATG_TA_CIS: Attagene CIS-FACTORIAL HepG2 Assay for human TA Basal Promoter (AID 2282964). The conditions noted are these: HepG2 Attagene CIS-factorial TA basal promoter reporter; actives raise or lower the signal. In a few lines:
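Fluorescence from labelled RT-PCR reporter fragments, separated by capillary electrophoresis, gives the signal. Cells: HepG2 transiently carrying multiple reporter units, 24 h chemical dosing. Gain or loss relative to DMSO.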

A short description of assay [15]: ATG_TCF_b_cat_CIS: Attagene CIS-FACTORIAL HepG2 Assay for human T-Cell-Factor with beta-catenin (TCF/b-cat) (AID 2282965). The note with it: HepG2 TCF/beta-catenin cis-reporter transcription, actives raise or lower the signal. In a few lines:
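Using capillary electrophoresis as the read-out, labelled reporter cDNA fragments from transiently transfected HepG2 were sized and quantified. Exposure lasted 24 hours; activity in either direction was referenced to DMSO.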

A short description of assay [16]: ATG_TAL_CIS: Attagene CIS-FACTORIAL HepG2 Assay for human TAL Basal Promoter (AID 2282966).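 Note: background control endpoint measuring basal TAL promoter reporter mRNA not a specific factor.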 The conditions noted are these: HepG2 Attagene cis-factorial TAL promoter reporter; actives raise or lower the signal. The procedure, abridged: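 In this cell-based multiplex, HepG2 liver cells bearing cis-promoter reporter constructs are dosed for 24 hours. Total RNA is reverse-transcribed and amplified, labelled fragments are sized by capillary electrophoresis, and signal changes are fitted bidirectionally versus DMSO.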

In assay [17] the target is X-box-binding protein 1 (Homo sapiens) (UniProt P17861). The assay can be described thus: ATG_Xbp1_CIS: Attagene CIS-FACTORIAL HepG2 Assay for human X-box Binding Protein 1 (XBP1) (AID 2282972). The note with it: HepG2 XBP1 cis-element reporter, Attagene multiplex; actives raise or lower the signal. In a few lines: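 HepG2, transient MRTU transfection (cis-promoter driven), 24 h compound exposure. Total RNA → oligo(dT) RT → PCR → 6-FAM labeling → HpaI cut → CE. Bidirectional fit vs DMSO.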
Sequence of X-box-binding protein 1 (Homo sapiens) (P17861 whole entry, looked up): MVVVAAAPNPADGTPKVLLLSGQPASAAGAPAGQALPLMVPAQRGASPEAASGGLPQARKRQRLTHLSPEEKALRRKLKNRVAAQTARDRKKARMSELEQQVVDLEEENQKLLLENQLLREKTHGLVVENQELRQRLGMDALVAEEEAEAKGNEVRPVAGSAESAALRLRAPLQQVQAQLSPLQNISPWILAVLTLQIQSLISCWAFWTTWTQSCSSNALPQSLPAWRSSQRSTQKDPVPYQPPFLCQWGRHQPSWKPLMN

The target in assay [18] is Transcriptional activator Myb (Homo sapiens) (UniProt P10242). The assay can be described thus: ATG_Myb_CIS: Attagene CIS-FACTORIAL HepG2 Assay for human Myeloblastosis (Myb) Proto-Oncogene Transcription Factor (AID 2282986). The conditions noted are these: HepG2 Attagene CIS-FACTORIAL Myb reporter transcription; actives raise or lower the signal. The procedure, abridged: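 Multiplexed cis-reporter system in HepG2: transient transfection, 24 h treatment, mRNA readout by RT-PCR and capillary electrophoresis. Both increases and decreases are scored versus DMSO negative control.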
Sequence of Transcriptional activator Myb (Homo sapiens) (P10242 whole entry, looked up): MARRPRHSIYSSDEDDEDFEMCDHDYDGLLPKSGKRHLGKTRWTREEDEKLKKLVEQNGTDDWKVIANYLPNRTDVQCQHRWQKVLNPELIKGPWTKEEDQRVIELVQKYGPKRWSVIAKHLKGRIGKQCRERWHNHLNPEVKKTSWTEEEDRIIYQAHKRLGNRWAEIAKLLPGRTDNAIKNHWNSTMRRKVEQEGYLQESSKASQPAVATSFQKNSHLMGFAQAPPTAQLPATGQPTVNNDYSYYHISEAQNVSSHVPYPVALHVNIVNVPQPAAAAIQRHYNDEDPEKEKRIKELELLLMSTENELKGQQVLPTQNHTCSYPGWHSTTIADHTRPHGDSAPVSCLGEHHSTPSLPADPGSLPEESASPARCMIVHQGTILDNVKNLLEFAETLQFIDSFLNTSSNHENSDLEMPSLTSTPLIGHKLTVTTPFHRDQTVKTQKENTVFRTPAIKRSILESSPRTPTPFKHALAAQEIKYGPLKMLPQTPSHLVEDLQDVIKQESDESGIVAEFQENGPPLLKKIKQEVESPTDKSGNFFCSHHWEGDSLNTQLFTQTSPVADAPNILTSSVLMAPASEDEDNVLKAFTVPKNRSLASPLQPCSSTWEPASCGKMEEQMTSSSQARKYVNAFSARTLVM

Assay [19] has as its target Myc proto-oncogene protein (Homo sapiens) (UniProt P01106). Put plainly: ATG_Myc_CIS: Attagene CIS-FACTORIAL HepG2 Assay for human Myelocytomatosis (Myc) Proto-Oncogene Transcription Factor (AID 2282990). The conditions noted are these: HepG2, Attagene cis-reporter transcription factor activity; actives raise or lower the signal. The procedure, abridged:
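Multiplexed cis-reporter transcription in HepG2 cells after 24 h chemical treatment. Reporter mRNA measured by RT-PCR and capillary electrophoresis fluorescence; activity fitted bidirectionally against DMSO control.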

Assay [20] is described as follows: ATG_Oct_MLP_CIS: Attagene CIS-FACTORIAL HepG2 Assay for human Octamer-Binding Transcription Factor (Oct) (AID 2282993). The conditions noted are these: HepG2 Attagene cis-factorial Oct reporter, mRNA; actives raise or lower the signal. In a few lines:
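HepG2, transient MRTU transfection, cis promoter elements; 24 h dosing; RT-PCR/CE fluorescence read-out of reporter mRNA; fit both directions vs DMSO.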

Active and inactive are the calls of the source. Rule for the calls: active = hit-call score of the fitted dose curve at least 0.9, where 1 is the maximum; inactive = score below 0.9.

Sequence of Transcription factor E2F1 (Homo sapiens) (Q01094 whole entry, looked up): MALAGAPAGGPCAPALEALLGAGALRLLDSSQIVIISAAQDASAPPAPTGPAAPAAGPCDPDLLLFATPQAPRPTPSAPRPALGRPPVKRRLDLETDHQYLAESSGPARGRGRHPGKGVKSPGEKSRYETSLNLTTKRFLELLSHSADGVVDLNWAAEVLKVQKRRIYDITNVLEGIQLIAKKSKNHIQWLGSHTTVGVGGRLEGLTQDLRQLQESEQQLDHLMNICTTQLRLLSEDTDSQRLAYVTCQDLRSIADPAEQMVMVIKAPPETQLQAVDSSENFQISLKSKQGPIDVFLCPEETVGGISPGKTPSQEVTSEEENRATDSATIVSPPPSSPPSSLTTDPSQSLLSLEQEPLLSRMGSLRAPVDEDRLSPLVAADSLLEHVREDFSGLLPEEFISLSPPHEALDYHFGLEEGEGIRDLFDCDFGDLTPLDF
Sequence of Myc proto-oncogene protein (Homo sapiens) (P01106 whole entry, looked up): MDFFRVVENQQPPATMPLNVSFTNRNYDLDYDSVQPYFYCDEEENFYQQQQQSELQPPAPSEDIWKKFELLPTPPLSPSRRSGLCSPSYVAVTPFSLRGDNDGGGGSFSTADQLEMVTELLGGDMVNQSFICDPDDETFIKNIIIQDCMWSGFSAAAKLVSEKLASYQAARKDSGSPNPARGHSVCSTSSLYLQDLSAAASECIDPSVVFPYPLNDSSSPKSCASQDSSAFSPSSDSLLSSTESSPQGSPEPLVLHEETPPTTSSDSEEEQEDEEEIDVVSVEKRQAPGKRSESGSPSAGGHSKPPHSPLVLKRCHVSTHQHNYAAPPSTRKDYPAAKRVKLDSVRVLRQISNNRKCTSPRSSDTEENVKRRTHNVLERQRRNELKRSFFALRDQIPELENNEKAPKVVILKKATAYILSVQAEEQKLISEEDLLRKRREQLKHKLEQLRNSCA
Sequence of Signal transducer and activator of transcription 3 (Homo sapiens) (P40763 whole entry, looked up): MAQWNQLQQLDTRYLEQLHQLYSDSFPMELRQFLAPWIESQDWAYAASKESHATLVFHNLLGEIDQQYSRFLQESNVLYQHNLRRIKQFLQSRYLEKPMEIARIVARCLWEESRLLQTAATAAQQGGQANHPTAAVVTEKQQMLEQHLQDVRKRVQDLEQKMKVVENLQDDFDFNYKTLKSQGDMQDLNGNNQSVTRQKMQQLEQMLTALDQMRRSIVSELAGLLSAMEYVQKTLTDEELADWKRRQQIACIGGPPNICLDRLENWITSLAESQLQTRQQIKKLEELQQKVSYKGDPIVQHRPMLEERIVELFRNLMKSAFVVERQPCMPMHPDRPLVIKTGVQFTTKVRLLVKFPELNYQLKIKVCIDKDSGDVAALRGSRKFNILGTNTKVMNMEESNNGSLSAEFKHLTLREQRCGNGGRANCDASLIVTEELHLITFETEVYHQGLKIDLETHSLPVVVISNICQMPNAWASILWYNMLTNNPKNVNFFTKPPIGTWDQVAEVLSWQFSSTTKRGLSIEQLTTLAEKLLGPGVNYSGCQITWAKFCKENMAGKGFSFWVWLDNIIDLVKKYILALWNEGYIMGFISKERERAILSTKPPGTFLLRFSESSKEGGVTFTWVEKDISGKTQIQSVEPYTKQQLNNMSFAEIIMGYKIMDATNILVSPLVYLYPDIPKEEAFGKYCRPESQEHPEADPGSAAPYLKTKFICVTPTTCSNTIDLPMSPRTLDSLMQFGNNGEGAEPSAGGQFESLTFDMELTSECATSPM

For `CSc1nc(N=[N+]=[N-])nc(NC(C)C)n1`, the result in [1], in assay [2], in assay [3], in [4], in [5] and in [6] was inactive. In addition, the result in assay [7], in assay [8], in assay [9], in [11], in [12] and in assay [13] was inactive. Moreover, the call in assay [14], in assay [15], in assay [16], in assay [17], in [18] and in assay [19] was inactive. Further, the call in assay [20] was inactive. For the same compound, the half-maximal activity concentration (AC50) in assay [10] is 27.2 µM (active).
Consider `CC[N+](=O)[O-]`, for which the result in assay [1], in assay [2], in assay [3], in assay [4], in [5] and in assay [6] was inactive. In addition, the outcome in assay [7], in assay [8], in assay [9], in assay [10], in [11] and in assay [12] was inactive. The compound was called inactive in [13], in assay [14], in [15], in assay [16], in [17] and in [18]. In addition, the outcome in [19] and in assay [20] was inactive.
In the case of `Nc1ccccc1C(=O)Oc1ccc2ccccc2c1`, the outcome in assay [1], in assay [4], in [5], in [8], in assay [9] and in [10] was inactive. The compound was called inactive in assay [14], in assay [17] and in [19]. Besides, the AC50 in [2] was 63.9 µM (active); in [3] it was 66.8 µM (active); in assay [6] it was 166 µM (active); in assay [7], 70.9 µM (active); in assay [11], 166 µM (active); in assay [12] it was 56.2 µM (active). For the same compound, the AC50 in [13] was 74.5 µM (active); in [15], 164 µM (active); in [16], 116 µM (active); in assay [18] it was 162 µM (active); in assay [20], 54.7 µM (active).
